PubChem BioAssay (Tox21)
Active and inactive are the calls of the source. Calls come from the whole dose curve; as a rule, active = well fitted curve in the direction sought with a large enough effect in the repeat runs; inconclusive = weak or mixed curves; inactive = flat fitted curve, though single readings scatter.

Assay: qHTS assay to test for compound auto fluorescence at 590 nm (red) in HepG2 cell free culture (AID 720684)
Conditions: cell-free medium autofluorescence, red 540/590 nm; series mostly up to 91.3 µM
Text: U.S. Tox21 Program National Center for Advancing Translational Sciences [NCATS] NIH Chemical Genomics Center [NCGC] U.S. Environmental Protection Agency [EPA] National Institutes of Environmental Health Sciences [NIEHS] National Toxicology Program [NTP] U.S. Food and Drug Administration [FDA] Tox21 Assay Overview: Compound auto fluorescence often interferes with screening of the compound library against various biological targets and signaling pathways. Some of these compounds may have fluorophoric properties. Such properties may interfere with the assay outputs resulting in false positives and/or negatives. To decrease such complications and ensure the compound activities are relevant in terms of biological response, the Tox21 10K compound library was screened for auto fluorescence. From the fluorophores used as reporter signals in our screening assays, the auto fluorescence equivalencies of compounds against three fluorophores have been evaluated: Triamterene, Fluorescein and Rose Bengal sodium for blue, green and red fluorescence, respectively. The fluorescence intensities were measured using Excitation/Emission wavelengths at 405/460nm, 485/535nm and 540/590nm for blue, green and red labels, respectively. This assay includes the red fluorescence data.
Tox21 Assay Protocol Summary: 5 uL of culture medium (MEM containing 10% FBS) per well was dispensed into black wall/clear bottom 1536-well plates using a Multidrop Combi Dispenser (ThermoFisher Scientific, Waltham, MA). After 23 nL compound or DMSO vehicle was transferred into assay plate by a pintool work station (Kalypsys, San Diego, CA), fluorescence intensities in the assay plates were measured by an Envision (PerkinElmer, Shelton, CT) plate reader using three labels for measuring blue, green and red fluorescence at […] 460, 535 and 590nm respectively.

Compound	outcome
O=S(=O)(Oc1ccc(Cl)cc1Cl)c1ccccc1	inactive
CC1(C)CC(N=C=O)CC(C)(CN=C=O)C1 (stereo not given)	inactive
CC(C)(CO)COC(=O)C(C)(C)CO	inactive
CC1Cc2ccccc2N1NC(=O)c1ccc(Cl)c(S(N)(=O)=O)c1 (stereo not given)	inactive
Nc1nc2ncc(CNc3ccc(C(=O)N[C@@H](CCC(=O)O)C(=O)O)cc3)nc2c(=O)[nH]1	inactive
Cc1cc(=O)[nH]c(C(C)C)n1	inactive
OCCOCCOCCOCCO	inactive
CCCCC(CC)COC(=O)CCCCCCCC(=O)OCC(CC)CCCC (stereo not given)	inactive
CCCCCCCCCCCCOCC1CO1 (stereo not given)	inactive
Nc1cc(-c2ccncc2)c[nH]c1=O	inactive
NCCNCCNCCNCCN	inactive
Oc1c(Cl)cc(Cl)c(Cl)c1Cl	inactive
NCCc1ccc(O)c(O)c1	inactive
CC1(C)O[C@@H]2C[C@H]3[C@@H]4C[C@H](F)C5=CC(=O)CC[C@]5(C)[C@H]4[C@@H](O)C[C@]3(C)[C@]2(C(=O)CO)O1	inactive
OC1CCCC1	inactive
COC(=O)c1ccccc1O	inactive
C/C=C(C)/C=C/C=C(C)C	inactive
ClC1=C(Cl)C(Cl)(Cl)C(Cl)=C1Cl	inactive
O=C(c1cc(O)c(O)c(O)c1)c1ccc(O)c(O)c1O	inactive
CC[Si](OC(C)=O)(OC(C)=O)OC(C)=O	inactive

Compound	outcome
O=S(=O)(O)c1cc(S(=O)(=O)O)c2c(N=Nc3ccccc3)c(O)ccc2c1	inactive
CCCCCCOC(C)=O	inactive
Cc1cc(Cc2ccc(N)c(C)c2)ccc1N	inactive
Cc1cc(O)c2c(c1)C(=O)c1cc(O)cc(O)c1C2=O	inactive
CC(C)NCC(O)COc1cccc2ccccc12 (stereo not given)	inactive
COCC(=O)O	inactive
OCC1CCCO1 (stereo not given)	inactive
CC(C)Cc1ccccc1	inactive
CCCCC(CC)COC(C)=O (stereo not given)	inactive
CS(=O)(=O)c1ccc([C@@H](O)[C@@H](CO)NC(=O)C(Cl)Cl)cc1	inactive
C=C(C)C(=O)OCCCCCC	inactive
C=C(C)C(=O)OCCC[Si](OC)(OC)OC	inactive
Cc1ccc(C(=O)O)o1	inactive
CCCCCCCCC	inactive
C=C(C)C(=O)OCCCCCCCCCCCC	inactive
Cc1cc(NS(=O)(=O)c2ccc(N)cc2)no1	inactive
O=S(=O)(O)CCS	inactive
Oc1ccc(OCc2ccccc2)cc1	inactive
CN(C)c1ccc(C(=N)c2ccc(N(C)C)cc2)cc1	inactive
CCOC(=O)C1OC1c1ccccc1 (stereo not given)	inactive
